The values below come from PubChem BioAssay AID1835 (Johns Hopkins Ion Channel Center, 2009).

In all, about 2,400 compounds went through this assay and about 750 (31%) were called active. Some of the results follow. A number with no mark means an inactive call.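 The calls were made as follows: active = median signal gain over dofetilide-blocked control wells reaching their mean plus 3 SD, so readout 1 at least 0; inactive = the rest.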

For the experiment, the target named is Voltage-gated inwardly rectifying potassium channel KCNH2 (Homo sapiens) (UniProt Q12809). The experiment can be described thus: hERG protection against dofetilide inhibition, confirmation, cell-based, thallium flux, duplicate retest, dofetilide IC70 (AID 1835). The following applies: hERG cell line, FluxOR thallium flux, dofetilide-blocked; at 10 µM; stronger effect = higher value.
Chain of Voltage-gated inwardly rectifying potassium channel KCNH2 (Homo sapiens) (Q12809 whole entry, looked up): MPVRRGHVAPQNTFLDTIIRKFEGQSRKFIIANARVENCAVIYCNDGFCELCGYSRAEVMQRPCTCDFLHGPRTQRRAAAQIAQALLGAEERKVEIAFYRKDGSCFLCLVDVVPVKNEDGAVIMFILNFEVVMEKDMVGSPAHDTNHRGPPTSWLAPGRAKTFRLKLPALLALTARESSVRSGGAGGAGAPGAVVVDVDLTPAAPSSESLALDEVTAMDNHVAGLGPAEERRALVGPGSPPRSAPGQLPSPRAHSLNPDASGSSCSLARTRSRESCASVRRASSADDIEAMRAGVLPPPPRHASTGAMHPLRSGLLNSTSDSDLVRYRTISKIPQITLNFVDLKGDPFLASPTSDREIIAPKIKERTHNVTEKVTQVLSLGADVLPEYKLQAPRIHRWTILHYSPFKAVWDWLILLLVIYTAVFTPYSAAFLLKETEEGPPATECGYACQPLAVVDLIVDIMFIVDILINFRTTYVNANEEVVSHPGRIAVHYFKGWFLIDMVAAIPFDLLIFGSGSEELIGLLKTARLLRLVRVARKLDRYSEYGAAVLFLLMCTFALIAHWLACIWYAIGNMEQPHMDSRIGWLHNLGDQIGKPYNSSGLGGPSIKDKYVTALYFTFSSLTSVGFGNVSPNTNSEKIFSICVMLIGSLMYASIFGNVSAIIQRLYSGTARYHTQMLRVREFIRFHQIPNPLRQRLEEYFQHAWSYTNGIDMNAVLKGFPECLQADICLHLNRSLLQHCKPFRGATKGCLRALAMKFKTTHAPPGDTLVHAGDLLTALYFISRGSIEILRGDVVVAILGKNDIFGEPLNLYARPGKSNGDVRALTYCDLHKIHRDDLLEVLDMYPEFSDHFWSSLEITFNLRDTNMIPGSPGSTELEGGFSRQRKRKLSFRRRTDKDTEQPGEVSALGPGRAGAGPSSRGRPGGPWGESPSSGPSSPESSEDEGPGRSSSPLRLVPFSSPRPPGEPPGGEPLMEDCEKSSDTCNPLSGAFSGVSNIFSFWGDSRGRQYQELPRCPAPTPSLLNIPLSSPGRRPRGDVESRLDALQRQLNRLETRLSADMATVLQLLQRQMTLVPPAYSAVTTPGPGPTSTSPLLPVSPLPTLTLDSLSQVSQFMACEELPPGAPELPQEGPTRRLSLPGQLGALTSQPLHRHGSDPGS
On to `C/C(Nc1cccc(F)c1)=C(/C#N)C(N)=O`, for which the activity increase over dofetilide control, less the hit threshold was 2% (active). With `COC(=O)Cc1[nH]n(-c2nc3ccccc3s2)c(=O)c1C(C)=Nc1ccc(C)cc1`, the activity increase over dofetilide control, less the hit threshold was -1%. For `CCCSC(=S)c1c(C)[nH]n(-c2ccccc2)c1=O`, the activity increase over dofetilide control, less the hit threshold is 0%.

With `COCCN1C(=O)C(=O)/C(=C(/O)c2ccc(S(=O)(=O)N3CCOCC3)cc2)C1c1ccc(OC)c(OC)c1` (configuration not stated), the activity increase over dofetilide control, less the hit threshold is -17%. Turning to `CCc1nnc(NC(=O)c2cccc(C(=O)Nc3nnc(CC)s3)n2)s1`, the activity increase over dofetilide control, less the hit threshold is -10%. Take `CCOc1cc(Br)c(C(=O)O)cc1OC`: the activity increase over dofetilide control, less the hit threshold is -17%. As to `COc1ccc(S(=O)(=O)Nc2ccc(Cl)cn2)c(C)c1C`, the activity increase over dofetilide control, less the hit threshold was -9%.

With `Cn1sc(NC(=O)c2cccc(Cl)c2)nc1=O`, the activity increase over dofetilide control, less the hit threshold was -1%. On to `O=C(NC(=S)Nc1ncc(Br)cc1Br)c1ccccc1`, for which the activity increase over dofetilide control, less the hit threshold was 11% (active). For `Oc1ccc(N=Nc2ccccc2-c2nn[nH]n2)c(O)c1`, the activity increase over dofetilide control, less the hit threshold is 6% (active). Regarding `COc1ccc(OC)c(NC(=O)C(=O)NNC(=O)C23CC4CC(CC(C4)C2)C3)c1`, the activity increase over dofetilide control, less the hit threshold is 83% (active).

In the case of `CC(C)(C)c1ccc(/C=N/NC(=S)Nc2cccnc2)cc1`, the activity increase over dofetilide control, less the hit threshold was -11%.

Regarding `Cc1ccc(C(=O)NC(C)c2ccc(C)c(C)c2)s1` (configuration not stated), the activity increase over dofetilide control, less the hit threshold was -6%. With `CCn1c(=S)[nH]c2sc3c(c2c1=O)CCCC3`, the activity increase over dofetilide control, less the hit threshold is 27% (active).

Regarding `Nn1c(SCC(=O)Nc2ccc(OC(F)F)cc2)nnc1-c1ccco1`, the activity increase over dofetilide control, less the hit threshold is -12%. Take `S=c1[nH]nc(-c2cccs2)n1/N=C/c1c(Cl)cccc1Cl`: the activity increase over dofetilide control, less the hit threshold was 4% (active). The figure for `O=C(Nc1ccccc1)N1CCSc2cc(Cl)ccc21` is -1%; for `CC(C)=CC(=O)OCC(=O)Nc1ccc(SC(F)F)cc1` it is -16%; for `Cc1ccc(CN2CCN(CC(=O)NC(C)c3ccc4c(c3)OCCO4)C2=O)cc1` (configuration not stated) it is -9%.

For `Cc1cc(C=O)c2c(c1)C=CC1(Oc3ccccc3C(=O)N1C)O2` (configuration not stated), the activity increase over dofetilide control, less the hit threshold was -29%. As to `O=C(NN=C1c2ccccc2-c2ccccc21)c1ccccc1`, the activity increase over dofetilide control, less the hit threshold was -5%.

On to `CC(C)COn1c(=S)[nH]c2ccccc2c1=O`, for which the activity increase over dofetilide control, less the hit threshold was 18% (active). The same measure for `COc1ccc(C(=O)N(CN2CCCC2=O)c2ccc(C)cc2)cc1`: -1%; for `O=C(COc1ccc(Cl)cc1Cl)NC(=S)N1CCCc2ccccc21`: 21% (active); for `CC(Oc1ccc(Cl)cc1Cl)C(=O)Nc1cccnc1` (configuration not stated): -23%. The figure for `CCOC(=O)c1c(C)oc2cc(Br)c(OC)cc12` is -2%; for `C=CCN(c1ccc(Cl)cc1)S(=O)(=O)c1cccc(C(=O)O)c1` it is 6% (active); for `CC(=O)Nc1ccccc1C(=O)C(=O)Nc1ccc(Cl)cc1` it is -3%. `S=c1[nH]nc(-c2ccc(Cl)cc2)n1Cc1ccccc1`: the activity increase over dofetilide control, less the hit threshold was -13%. `Fc1ccc2c(c1)C(c1ccncc1)=NNC(c1cccnc1)=N2`: the activity increase over dofetilide control, less the hit threshold is -13%. As to `O=C(O)C1CCN1C1CCCCC1` (configuration not stated), the activity increase over dofetilide control, less the hit threshold was -16%. Consider `Nc1ccc(C(=O)OCC(=O)N2CCN(C(=O)c3ccco3)CC2)cc1[N+](=O)[O-]`, for which the activity increase over dofetilide control, less the hit threshold is -16%.

For `Cc1nc2c(C(=O)NCc3cccs3)cnn2c(C)c1Cc1ccccc1`, the activity increase over dofetilide control, less the hit threshold was -12%.

In the case of `O=C(NC(=S)NCCc1ccccc1)c1cccc(Cl)c1`, the activity increase over dofetilide control, less the hit threshold is 4% (active). As for `CCCOC(=S)NC(=O)c1sc2ccccc2c1Cl`, the activity increase over dofetilide control, less the hit threshold was 30% (active). Turning to `S=C(NCCc1ccccc1)NCCN1CCOCC1`, the activity increase over dofetilide control, less the hit threshold was -10%. Consider `COc1cc(C2C(C#N)=C(N)Oc3c2ccc2ccccc32)ccc1OCC(=O)Nc1ccc(C)cc1` (configuration not stated), for which the activity increase over dofetilide control, less the hit threshold is -19%. Consider `CCOC(=O)N1CCN(C(=O)CCn2c(=S)[nH]c3ccsc3c2=O)CC1`, for which the activity increase over dofetilide control, less the hit threshold is -6%. In the case of `CC(C)[C@H](NC(=O)c1ccco1)C(=O)OCC(=O)Nc1cccc(F)c1`, the activity increase over dofetilide control, less the hit threshold is -12%. With `Cc1nn(C)c(C(=O)NC(=S)Nc2ccc([N+](=O)[O-])cc2)c1Cl`, the activity increase over dofetilide control, less the hit threshold is 18% (active).

Take `CCOC(=O)c1n[nH]n2c1nc(=S)c1ccccc12`: the activity increase over dofetilide control, less the hit threshold was 46% (active). As for `CCC(Cc1ccccc1)n1c(=S)[nH]c2ccccc2c1=O` (configuration not stated), the activity increase over dofetilide control, less the hit threshold was 4% (active). The figure for `Fc1ccc2nc(Nc3nc4c(F)cc(F)cc4s3)sc2c1` is 4% (active); for `Cc1ccc(NN=Nc2nc3c([nH]2)c(=O)n(C)c(=O)n3C)cc1` it is -6%. On to `Cc1ccc(NC(=S)N2CCN(c3ccccc3F)CC2)c(C)c1`, for which the activity increase over dofetilide control, less the hit threshold is -8%. On to `COC(=O)c1sccc1NS(=O)(=O)c1ccc(F)cc1F`, for which the activity increase over dofetilide control, less the hit threshold was 2% (active). For the compound `S=C(NCCc1ccccc1)N/N=C/c1c(Cl)cccc1Cl`, the activity increase over dofetilide control, less the hit threshold was -12%. For the compound `Cc1c(OC(C(=O)O)c2ccccc2)ccc2c(-c3ccccc3)cc(=O)oc12` (configuration not stated), the activity increase over dofetilide control, less the hit threshold was -3%.

Regarding `COc1ccc(C(CC(=O)O)NC(=O)C(c2ccccc2)c2ccccc2)cc1` (configuration not stated), the activity increase over dofetilide control, less the hit threshold is -10%. The figure for `c1ccc(OCc2nn3c(Cn4cnc5ccccc54)nnc3s2)cc1` is -10%. For the compound `Cc1cc(NC(=O)/C(C#N)=C/c2ccco2)n(-c2ccccc2)n1`, the activity increase over dofetilide control, less the hit threshold was -12%. On to `Fc1cccc2sc(Nc3nnc(-c4ccco4)o3)nc12`, for which the activity increase over dofetilide control, less the hit threshold is 3% (active).
